# Out of some 400,000 compounds screened, about 2,100 (0.53%) were called active. Not shown: some 14% with an inconclusive outcome. No rule for the calls is given here. Only a selection was taken, and actives are over-represented in it overall.
# Target: Ataxin-2 (Homo sapiens) (UniProt Q99700)
# Assay: qHTS for Inhibitors of ATXN expression.
# Format: functional
# Chain of Ataxin-2 (Homo sapiens) (Q99700 whole entry): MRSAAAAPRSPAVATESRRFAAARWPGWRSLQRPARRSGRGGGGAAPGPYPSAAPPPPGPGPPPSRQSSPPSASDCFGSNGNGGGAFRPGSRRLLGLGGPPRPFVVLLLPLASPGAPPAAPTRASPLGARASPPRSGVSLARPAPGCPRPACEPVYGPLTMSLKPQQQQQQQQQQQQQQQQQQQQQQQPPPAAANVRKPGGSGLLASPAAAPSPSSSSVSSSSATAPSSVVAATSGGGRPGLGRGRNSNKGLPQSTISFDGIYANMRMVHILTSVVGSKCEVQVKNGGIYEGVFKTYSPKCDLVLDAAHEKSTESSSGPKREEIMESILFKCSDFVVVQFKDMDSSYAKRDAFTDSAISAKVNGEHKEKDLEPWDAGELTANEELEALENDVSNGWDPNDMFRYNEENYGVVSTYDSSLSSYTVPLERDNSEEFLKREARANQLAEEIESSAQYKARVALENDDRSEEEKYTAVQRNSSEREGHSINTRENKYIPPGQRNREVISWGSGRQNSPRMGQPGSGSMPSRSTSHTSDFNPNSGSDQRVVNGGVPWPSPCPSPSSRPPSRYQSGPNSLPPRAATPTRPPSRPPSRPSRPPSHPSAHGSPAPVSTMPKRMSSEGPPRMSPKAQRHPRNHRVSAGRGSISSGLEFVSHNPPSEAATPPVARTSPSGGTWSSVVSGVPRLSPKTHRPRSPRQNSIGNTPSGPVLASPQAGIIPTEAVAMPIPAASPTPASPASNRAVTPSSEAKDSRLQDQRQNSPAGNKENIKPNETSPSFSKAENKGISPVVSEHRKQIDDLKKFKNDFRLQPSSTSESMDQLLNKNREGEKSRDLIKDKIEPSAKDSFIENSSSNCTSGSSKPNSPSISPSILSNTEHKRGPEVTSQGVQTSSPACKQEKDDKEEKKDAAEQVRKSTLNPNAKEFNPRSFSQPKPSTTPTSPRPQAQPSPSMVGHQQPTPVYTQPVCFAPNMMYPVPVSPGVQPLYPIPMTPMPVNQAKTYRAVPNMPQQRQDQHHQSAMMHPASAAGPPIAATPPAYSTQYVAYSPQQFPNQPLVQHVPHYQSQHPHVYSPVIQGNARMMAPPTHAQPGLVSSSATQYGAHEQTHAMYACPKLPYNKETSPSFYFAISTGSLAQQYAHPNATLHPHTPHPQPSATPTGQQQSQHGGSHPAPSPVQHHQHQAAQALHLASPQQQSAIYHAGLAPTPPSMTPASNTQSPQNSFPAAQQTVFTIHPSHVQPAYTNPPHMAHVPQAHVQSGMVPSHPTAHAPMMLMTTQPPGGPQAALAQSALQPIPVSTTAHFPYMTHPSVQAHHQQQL
row,Structure (SMILES),Potency
1,CCN(C(=O)C(C)N1C(=O)/C(=C/c2ccco2)SC1=S)C1CCS(=O)(=O)C1 (stereo not given),28.2 µM (active)
2,COc1ccc(CCN2C(=O)CC(C(N)=O)S/C2=N\c2ccccc2)cc1 (stereo not given),inactive
3,Cc1cc(C(=O)N/N=C/c2cn(C)nc2C)c2ccccc2n1,inactive
4,CC(C)CN(CC(C)C)CC(O)Cn1cc(/C=C/C(=O)c2ccccc2)c2ccccc21 (stereo not given),inactive
5,CCCN(CCC)CC(O)Cn1cc(/C=C/C(=O)c2ccc(Br)cc2)c2ccccc21 (stereo not given),inactive
6,CCN1CCN(Cc2ccc(NC(=O)c3ccc(C)c(NC(=O)c4cncc(-c5cccs5)c4)c3)cc2C(F)(F)F)CC1,20 µM (active)
7,O=[N+]([O-])c1ccccc1Oc1ncccc1[N+](=O)[O-],8.91 µM (active)
8,CCCCc1ccc(-c2csc(/C(C#N)=C\c3ccco3)n2)cc1,inactive
9,CC(=O)Nc1ccc(OS(=O)(=O)c2cc(Cl)ccc2C)cc1,inactive
10,O=C(Nc1ccc(N2CCOCC2)c(Cl)c1)c1cc2ccccc2o1,39.8 µM (active)
11,Cc1ccc2c(c1)-c1c(cnn1CC(=O)N(Cc1ccco1)C1CCCCC1)CO2,37.7 µM (active)
12,Cn1c(O)c(/C=N/NC(=O)c2cc3ccccc3cc2O)c2ccccc21,inactive
13,COc1cccc(N2CCc3c(C)nc4ccc(Cl)cc4c32)c1,inactive
14,COC(=O)c1ccc(COc2cccn3c(N(C)C(=O)CCC4CCCC4)c(C)nc23)cc1,35.5 µM (active)
15,CCOC(=O)c1sc(-c2ccc(Cl)cc2)nc1O,inactive
16,O=C(NC1=NCCS1)c1ccc(Cl)c(S(=O)(=O)N2CCOCC2)c1,inactive
17,C#CCOc1c(Cl)cc(C2C3=C(CCCC3=O)N(CC(=O)O)C3=C2C(=O)CCC3)cc1OC,inactive
18,Cc1ccc(-c2cc(C(=O)NCC3(N(C)C)CCCCC3)c3ccccc3n2)o1,inactive
19,O=C(CCN1CCc2ccccc2C(O)(c2ccccc2)C1)c1ccc2c(c1)OCCO2 (stereo not given),39.8 µM (active)
20,COc1ccc(OC)c([N+]2=C3SCCCN3C(O)(c3ccccc3)C2)c1 (stereo not given),inactive
21,COc1ccc(C(C)=O)cc1CSc1nc2ccccc2c(=O)n1-c1ccccc1,35.5 µM (active)
22,CC(=O)c1ccccc1NC(=O)COC(=O)CN1C(=O)C2CCCCC2C1=O (stereo not given),inactive
23,Cc1ccccc1N(CC(=O)NC(C)(C)C)C(=O)CCC(=O)Nc1nccs1,inactive
24,CCOC(=O)C1CCCc2c1[nH]c1ccc(Cl)cc21 (stereo not given),inactive

row,Structure (SMILES),Potency
1,COc1ccc(-n2nc(C)c3onc(C)c3c2=O)cc1,inactive
2,Cc1snc(SCC(=O)c2ccc(F)cc2)c1C#N,inactive
3,c1ccc(CN2CCN(CCCNc3ccc4nnc(-c5ccccc5)n4n3)CC2)cc1,22.4 µM (active)
4,CCSc1nnc(NC(=O)c2ccccn2)s1,25.1 µM (active)
5,O=S(=O)([N-]c1nc2ccccc2nc1-[n+]1ccn(Cc2ccccc2)c1)c1ccc(Cl)cc1,inactive
6,Cc1ccc(OCC(=O)Nc2ccc(S(=O)(=O)NC3=NCCCCC3)cc2)cc1,inactive
7,CC(NC(=O)c1cc2c(=O)n3ccccc3nc2n(C(C)C)c1=N)c1ccccc1 (stereo not given),inactive
8,O=C(NC1CCCc2ccccc21)c1ccccc1Cl (stereo not given),inactive
9,N#C/C(=C\c1cccnc1)c1nc2c(s1)CCCC2,inactive
10,O=C1OCCN1C(=O)[C@H]1[C@H](c2ccc(F)cc2)C(c2ccccc2)=NN1c1ccccc1,inactive
11,COc1cc(C(=S)N2CCOCC2)ccc1OC(=O)c1ccc(Br)cc1,inactive
12,CC1(Cc2cc(Cl)ccc2C(F)(F)F)C(=O)Nc2ccc(-c3ccc(F)c(Cl)c3)cc21 (stereo not given),28.2 µM (active)
13,CN(C)c1ccc(C=Cc2cnccn2)cc1,inactive
14,COc1ccc(Cl)cc1NC(=O)N1CCN(c2ccccc2OC)CC1,inactive
15,CC1=CC(=Cc2sc3ccccc3[n+]2C)C=C(C)N1CC1CCCO1 (stereo not given),inactive
16,O=C(NC(c1ccc(F)cc1)c1ccc2ccccc2n1)C1CCN(CCOc2ccc(Cl)cc2Cl)CC1 (stereo not given),22.4 µM (active)
17,Cc1nn(-c2ccccc2)c(C)c1/C=N/NC(=O)CSc1nc2ccccc2c(=O)n1-c1ccc(Br)cc1,12.6 µM (active)
18,Cc1cc(NC(=O)C(C)SCC(=O)O)no1 (stereo not given),inactive
19,O=C(O)c1cc2ccc(O)cc2oc1=O,inactive
20,CCN(C(=O)COC(=O)CCC(=O)c1ccc(Cl)cc1)c1c(N)n(Cc2ccccc2)c(=O)[nH]c1=O,inactive
21,C[C@@H]1CN([C@@H](C)CO)S(=O)(=O)c2ccc(C#Cc3cccc(F)c3)cc2O[C@H]1CN(C)S(=O)(=O)c1cn(C)cn1,39.8 µM (active)
22,CCOc1ccc(C(=O)/C=C/c2cn(CC(O)CN3CCc4ccccc43)c3ccccc23)cc1 (stereo not given),inactive
23,CN1CCN(C2=CC3=CC(=C(C#N)C#N)CCC3CC2)CC1 (stereo not given),inactive
24,Cc1ccc(C(=O)C2=C(O)C(=O)N(Cc3cccnc3)C2c2ccc(Cl)cc2)o1 (stereo not given),inactive

row,Structure (SMILES),Potency
1,C[C@@H]1CCCCO[C@H](CN(C)Cc2ccccc2)[C@@H](C)CN([C@H](C)CO)C(=O)c2cc(NS(=O)(=O)c3ccc(Cl)cc3)ccc2O1,35.5 µM (active)
2,NNC(=O)c1cccc(Cn2cc(Br)c([N+](=O)[O-])n2)c1,inactive
3,Cc1ccsc1C(=O)N1CCN(c2ccccn2)CC1,inactive
4,N#Cc1c(N)n(CCOC(=O)c2ccc(Cl)cc2)c2nc3ccccc3nc12,inactive
5,CCC(C)NC(=O)c1oc2ccc(S(=O)(=O)N3CCC4(CC3)OCCO4)cc2c1C (stereo not given),inactive
6,CNC(=O)CSc1nc2ccccc2c(=O)n1C1CCCCC1,inactive
7,O=C1C=CC(=O)C(CNc2ccc(C(=O)OCc3ccccc3)cc2)=C1,23.8 µM (active)
8,COc1ccc(C)cc1NC(=O)c1cc2c(=O)n3ccccc3nc2n1C,inactive
9,CC1(C)CC(NC(=O)c2ccc(Cl)c(S(=O)(=O)N(Cc3ccccc3)c3ccccc3)c2)CC(C)(C)N1,22.4 µM (active)
10,O=C1C=C(c2c(O)ccc3ccccc23)c2ccccc2C1=O,35.5 µM (active)
11,Cc1ccc(C(C(=O)NCC2CCCO2)N(C(=O)c2snc(C(N)=O)c2N)c2ccccc2F)o1 (stereo not given),inactive
12,O=C(O)c1ccccc1-c1ccc(/C=C/c2cc(C(F)(F)F)nc(O)n2)o1,inactive
13,COc1ccc(C(=O)Cn2c(C(C)=O)nc3ccccc32)cc1,33.6 µM (active)
14,O=C1c2ccccc2C(=O)c2c(NCCCN(CCO)CCO)cccc21,26.7 µM (active)
15,COc1ccc(-c2cn3nc(SCC(=O)NCC4CCCO4)ccc3n2)cc1 (stereo not given),inactive
16,CCc1ccc2nc3nc(C)cc(C)c3c(N)c2c1,inactive
17,COc1ccc(/C=N/N2C(C)CCCC2C)cc1OC (stereo not given),inactive
18,O=C(COC(=O)c1cc(S(=O)(=O)N2CCCCC2)ccc1N1CCOCC1)c1ccccc1Cl,inactive
19,c1ccc2cc3c(NCCN4CCOCC4)ccnc3cc2c1,inactive
20,CN(C(=O)CSc1nnc(-c2cccs2)n1N)c1ccccc1,inactive
21,CCN(CC)C(=O)[C@H]1CC(CC(=O)NCC23C[C@H]4C[C@@H](C2)C[C@@H](C3)C4)C(=O)N2CCc3c([nH]c4ccccc34)[C@]12C (stereo not given in full),39.8 µM (active)
22,CN(C)c1c2ccccc2nc2c(F)c(F)c(F)c(F)c12,inactive
23,CCc1ccc(OCCSc2nc3ccccc3n2CC(=O)N2CCCCC2)cc1,39.8 µM (active)
24,Cc1ccc(Cn2cccc(-c3nc4ccccc4s3)c2=O)cc1,inactive

row,Structure (SMILES),Potency
1,COc1cc2c(cc1OC)CN(Cc1cc(=O)n3c(-c4ccccc4)csc3n1)CC2,inactive
2,Cc1ccc2nc3c(cc(C(=O)NC4CCCCC4)c(=N)n3C3CCCCC3)c(=O)n2c1,inactive
3,Cc1ccc(C)c(OC(C)C(=O)Nc2ccc(S(=O)(=O)Nc3nccs3)cc2)c1 (stereo not given),inactive
4,Cc1cc(Br)ccc1NC(=O)CNC(=O)c1cnn(C)c1,inactive
5,Cc1cc(S(=O)(=O)c2cc3ccc(O)c(C)c3oc2=O)ccc1F,inactive
6,COc1ccc(-c2nn(-c3ccccc3)cc2/C=N/N2C(=O)CSC2=S)cc1,39.8 µM (active)
7,Cc1cc2[nH]c3c4ccccc4nc(C)c3c2cc1C,28.2 µM (active)
8,Cn1c(N)c(C(=O)COC(=O)c2ccccc2C(=O)c2ccc(Cl)c([N+](=O)[O-])c2)c(=O)n(C)c1=O,20 µM (active)
9,CC(C)Cc1cc(C(=O)N2CCC(N3CCC(C(=O)N4CCCC4)CC3)CC2)[nH]n1,inactive
10,Cn1c(=O)oc2cc(S(=O)(=O)N3CCCC3)ccc21,inactive
11,COc1ccc(C2CC(c3cccc(Br)c3)=NN2c2ccc(S(N)(=O)=O)cc2)cc1 (stereo not given),inactive
12,Cc1ccc(Cl)cc1NC(=O)c1ccccn1,inactive
13,O=C(C1=C(c2ccccc2)C(=O)c2ccccc2C1=O)c1ccccc1,7.08 µM (active)
14,O=[N+]([O-])c1cccc(C2CC(c3ccccc3)=NN2c2ccccc2)c1 (stereo not given),inactive
15,COc1ccc([C@@H](C)NC(=O)CCc2nnc(-c3cc(C)on3)o2)cc1,inactive
16,CCc1c(C)c2ccc(O)c(CN3CCCC3)c2oc1=O,inactive
17,CC1CCc2nc(/C(C#N)=C/c3ccncc3)sc2C1 (stereo not given),inactive
18,CCOc1ccc2nc(O)c(CN(Cc3cccs3)Cc3nnnn3C(C)(C)CC)cc2c1,35.5 µM (active)
19,O=C(Nc1ccc(N2CCN(C(=O)c3ccco3)CC2)c(Cl)c1)c1cc2ccccc2o1,22.4 µM (active)
20,CC(=O)Nc1ccc(CN2CCN(C3CCCCC3)C(CCO)C2)cc1 (stereo not given),inactive
21,CCn1c(=N)c(C(=O)NCc2cccnc2)cc2c(=O)n3cc(C)ccc3nc21,inactive
22,COc1ccccc1NC(=O)CN1CCN(CC(=O)Nc2ccc(Cl)c(C(F)(F)F)c2)CC1,44.7 µM (active)
23,O=C(NN/C=C1\C(=O)N(Cc2ccccc2)C(=O)c2ccccc21)c1cccnc1,inactive

# Reference: ChEMBL document CHEMBL1201862, “PubChem BioAssay data set” (2004)
